# Laboratory results: PubChem BioAssay AID1117353 (Cheminformatics & Chemogenomics Research Group (CCRG), …, 2015)
# The source made the active and inactive calls. No stated cut-off is given here; in the data, active means inhibition above about 50%; inactive means the rest.
# Biological target: Vascular endothelial growth factor receptor 2 (Homo sapiens) (UniProt P35968)
# Test: VEGFR2 inhibitors, primary assay, biochemical, Homo sapiens, LANCE Ultra TR-FRET, NPC library (AID 1117353)
# Conditions: LANCE Ultra TR-FRET kinase assay; at 20 µM (top of the series)
# Vascular endothelial growth factor receptor 2 (Homo sapiens), sequence (P35968 whole entry, looked up): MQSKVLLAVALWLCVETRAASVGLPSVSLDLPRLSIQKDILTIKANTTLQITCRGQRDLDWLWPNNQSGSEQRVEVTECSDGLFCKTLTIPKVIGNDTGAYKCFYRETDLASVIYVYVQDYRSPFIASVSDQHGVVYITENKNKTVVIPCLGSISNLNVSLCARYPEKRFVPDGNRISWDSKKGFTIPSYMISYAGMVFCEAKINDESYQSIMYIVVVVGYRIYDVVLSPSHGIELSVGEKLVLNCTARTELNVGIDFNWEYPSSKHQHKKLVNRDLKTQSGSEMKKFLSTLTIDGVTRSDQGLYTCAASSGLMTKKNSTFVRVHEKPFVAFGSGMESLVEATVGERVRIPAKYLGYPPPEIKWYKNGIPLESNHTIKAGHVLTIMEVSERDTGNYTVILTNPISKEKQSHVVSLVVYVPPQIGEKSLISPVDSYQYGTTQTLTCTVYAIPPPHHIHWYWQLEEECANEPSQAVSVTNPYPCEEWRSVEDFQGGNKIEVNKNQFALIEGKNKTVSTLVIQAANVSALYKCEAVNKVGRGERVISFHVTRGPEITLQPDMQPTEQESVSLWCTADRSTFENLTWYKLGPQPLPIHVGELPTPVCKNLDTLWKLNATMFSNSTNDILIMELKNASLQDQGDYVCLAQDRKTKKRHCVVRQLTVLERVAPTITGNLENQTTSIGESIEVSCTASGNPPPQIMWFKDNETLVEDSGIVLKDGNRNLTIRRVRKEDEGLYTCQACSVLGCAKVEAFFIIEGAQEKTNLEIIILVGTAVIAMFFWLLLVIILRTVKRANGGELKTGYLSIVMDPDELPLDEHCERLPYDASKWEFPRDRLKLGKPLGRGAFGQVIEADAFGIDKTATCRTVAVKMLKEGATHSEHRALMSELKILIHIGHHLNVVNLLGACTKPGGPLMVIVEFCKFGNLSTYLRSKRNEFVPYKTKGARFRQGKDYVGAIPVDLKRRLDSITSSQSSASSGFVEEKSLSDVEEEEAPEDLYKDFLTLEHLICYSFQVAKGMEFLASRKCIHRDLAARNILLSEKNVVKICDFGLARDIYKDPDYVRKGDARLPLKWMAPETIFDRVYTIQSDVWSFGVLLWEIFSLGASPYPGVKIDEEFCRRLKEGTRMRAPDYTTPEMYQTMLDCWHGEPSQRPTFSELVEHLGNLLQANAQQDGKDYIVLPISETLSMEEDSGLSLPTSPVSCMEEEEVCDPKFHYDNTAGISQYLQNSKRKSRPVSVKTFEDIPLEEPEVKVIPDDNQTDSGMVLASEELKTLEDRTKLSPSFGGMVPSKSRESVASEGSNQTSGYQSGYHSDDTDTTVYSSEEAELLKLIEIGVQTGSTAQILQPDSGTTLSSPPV
row,SMILES,inhibition
1,COc1c(C)c2c(c(O)c1C/C=C(\C)CCC(=O)OCCN1CCOCC1)C(=O)OC2,-1.65% (inactive)
2,COc1cc2nc(N3CCN(C(=O)c4ccco4)CC3)nc(N)c2cc1OC,-41.4% (inactive)
3,Cn1cnc([N+](=O)[O-])c1Sc1ncnc2nc[nH]c12,-18.2% (inactive)
4,CC[C@@H]([C@H](C)O)n1ncn(-c2ccc(N3CCN(c4ccc(OC[C@@H]5CO[C@@](Cn6cncn6)(c6ccc(F)cc6F)C5)cc4)CC3)cc2)c1=O,22.9% (inactive)
5,COC(=O)Nc1nc2ccc(C(=O)c3ccccc3)cc2[nH]1,74.1% (active)
6,COc1cc(NCc2ccc3nc(N)nc(N)c3c2C)cc(OC)c1OC,35.8% (inactive)
7,O=C1c2c(O)ccc(O)c2C(=O)c2c(NCCNCCO)ccc(NCCNCCO)c21,-38% (inactive)
8,COc1cc2c(c(OC)c1OC)-c1ccc(OC)c(=O)cc1[C@@H](NC(C)=O)CC2,-20.7% (inactive)
9,COC(=O)Nc1nc2ccc(C(=O)c3cccs3)cc2[nH]1,60% (active)
10,COc1ccc(-c2nc3ccc(C4=NNC(=O)CC4C)cc3[nH]2)cc1 (stereo not drawn),-36.5% (inactive)
11,CNC(=O)c1ccccc1Sc1ccc2c(/C=C/c3ccccn3)n[nH]c2c1,100% (active)
12,Oc1c(Cl)cc(Cl)c2cccnc12,-23.4% (inactive)
13,Cc1cc(O)c2ccccc2c1O,50% (active)
14,NC(=NCCCCCCN=C(N)/N=C(\N)Nc1ccc(Cl)cc1)/N=C(\N)Nc1ccc(Cl)cc1,-1.66% (inactive)
15,COC(=O)c1nc(Cl)c(Cl)nc1N,6.09% (inactive)
16,CC(=O)[C@]1(O)Cc2c(O)c3c(c(O)c2[C@@H](O[C@H]2C[C@H](N)[C@H](O)[C@H](C)O2)C1)C(=O)c1ccccc1C3=O,-143% (inactive)
17,CCN(CC)CCOc1ccc(/C(=C(\Cl)c2ccccc2)c2ccccc2)cc1,-7.53% (inactive)
18,Cc1cc(C2CCCCC2)n(O)c(=O)c1,4.72% (inactive)
19,CCCCc1oc2ccccc2c1C(=O)c1cc(I)c(OCCN(CC)CC)c(I)c1,22.9% (inactive)
20,O=c1[nH]c(=O)n([C@H]2C[C@H](O)[C@@H](CO)O2)cc1F,-21.7% (inactive)
21,CC(C)C[C@H](NC(=O)[C@H](CCc1ccccc1)NC(=O)CN1CCOCC1)C(=O)N[C@@H](Cc1ccccc1)C(=O)N[C@@H](CC(C)C)C(=O)[C@@]1(C)CO1,21.4% (inactive)
22,CC[C@]1(O)C[C@@H]2CN(CCc3c([nH]c4ccccc34)[C@@](C(=O)OC)(c3cc4c(cc3OC)N(C)[C@H]3[C@@](O)(C(=O)OC)[C@H](OC(C)=O)[C@]5(CC)C=CCN6CC[C@]43[C@@H]65)C2)C1,-21.1% (inactive)
23,Cc1cc(C)c(/C=C2\C(=O)Nc3ccccc32)[nH]1,98.7% (active)
